Test results reported in PubChem BioAssay.
Where “and” joins values, the source holds several entries; their conditions need not be identical. Identical values can stand only once. Calls of active or inactive are those of the source. Unless noted, how the calls were made is not given here.

Assays:
[1] = liver-stage malaria parasite growth inhibition, primary screen, cell-based, HepG2, luciferase luminescence, HepG2 viability (AID 624349; in the data active means parasite load remaining mostly below about 12%, no sharp cut-off; inactive means mostly above about 10%;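 further: 100% = mean of DMSO negative control wells on the same plate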); conditions: P. berghei liver stage in HepG2, luciferase luminescence, concentration not given here; parasite load remaining: stronger effect = lower value; viability: measured here: HepG2 viability without parasites
[2] = tested on: Hepatitis C virus NS3 helicase; assay: HCV NS3 helicase inhibitors, primary screen, biochemical, fluorescence polarization, LOPAC1280 library (AID 687035; in the data active means inhibition above about 37%); conditions: Purified HCV NS3 helicase, Cy5-dT15 ssDNA binding fluorescence polarization; stronger effect = higher value; concentration not given here
[3] = Cy5 fluorescence quenching or enhancement artefacts, artefact control for HCV NS3 helicase inhibitor project, biochemical, LOPAC1280 (AID 687037); conditions: Cy5-DNA-NS3h complex fluorescence interference counterscreen
[4] = stimulators of nuclear beta-catenin in C2C12, primary screen, imaging, WNT3A-conditioned medium, mouse C2C12, NPC library (AID 1117326; in the data active means nuclear beta-catenin stimulation mostly above about 4.2%, no sharp cut-off; inactive means mostly below about 10%); conditions: stronger effect = higher value
[5] = Cy5 fluorescence interference with SSB-bound oligo, artefact control for HCV NS3 helicase inhibitor project, biochemical, NIH Clinical Collection, E. coli SSB (AID 743268)
[6] = tested on: Hepatitis C virus NS3 helicase; assay: HCV NS3 helicase inhibitors, primary screen, biochemical, fluorescence polarization, NIH Clinical Collection (AID 743270); conditions: NS3 helicase binding to Cy5-dT15 DNA, stronger effect = higher value, concentration not given here
[7] = target: Single-stranded DNA-binding protein (Escherichia coli (strain K12)) (UniProt P0AGE0); assay: E. coli SSB displacement from DNA, counter-screen for HCV NS3 helicase inhibitor project, biochemical, fluorescence polarization, NIH Clinical Collection (AID 743271; in the data active means inhibition above about 28%); conditions: stronger effect = higher value, concentration not given here
[8] = fluorescence interference in NS3h assay format, artefact control for HCV NS3 helicase inhibitor project, biochemical, NIH Clinical Collection (AID 743272); conditions: fluorescence interference counterscreen, stronger effect = lower value;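 further: HCV NS3 helicase with a Cy5 labelled single stranded DNA probe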
[9] = tested on: Neuropilin-2 / VEGF-C interaction (human); assay: inhibitors of NRP2–VEGF-C binding, biochemical, microplate binding format, z-score (AID 743281); conditions: microplate NRP2/VEGF-C binding assay; stronger effect = lower value

Question: Which results are given for `NNc1nncc2ccccc12`?
Answer: parasite load remaining [1]: 83.7% (inactive) and 102% (inactive) and 72.4% (inactive); viability [1]: 72.8% and 96.1% and 95%; inhibition [2]: -3% (inactive); fluorescence ratio (interference) [3]: 1 (inactive); nuclear beta-catenin stimulation ([4]; at 10 µM): -0.9% (inactive); nuclear beta-catenin stimulation ([4]; stimulation, at 2 µM): -1.5%

Question: Which parasite load remaining [1] does the source give for `CCc1c(C)[nH]c2c1C(=O)C(CN1CCOCC1)CC2` (stereo not given) here?
Answer: 36.3% (inactive) and 102% (inactive)

Question: What about the viability [1] of the same molecule?
Answer: 89.9% and 75.4%

Question: What about the inhibition [2] of the same molecule?
Answer: -4% (inactive)

Question: And the fluorescence ratio (interference) [3]?
Answer: 0.9 (inactive)

Question: What about the fluorescence ratio [5] of the same molecule?
Answer: 1.09 (inactive)

Question: What about the inhibition [6] of the same molecule?
Answer: -1.36% (inactive)

Question: What about the inhibition [7] of the same molecule?
Answer: 1.81% (inactive)

Question: What about the fluorescence ratio [8] of the same molecule?
Answer: 1.01 (inactive)

Question: And the nuclear beta-catenin stimulation ([4]; at 10 µM)?
Answer: -1.2% (inactive)

Question: And the nuclear beta-catenin stimulation ([4]; stimulation, at 2 µM)?
Answer: -0.2%

Question: For `NC(=O)OCC(COC(N)=O)c1ccccc1`, which parasite load remaining [1] is on record?
Answer: 83.2% (inactive) and 111% (inactive)

Question: And the viability [1]?
Answer: 105% and 75.3%

Question: And the inhibition [2]?
Answer: -1% (inactive)

Question: What about the fluorescence ratio (interference) [3] of the same molecule?
Answer: 1 (inactive)

Question: And the fluorescence ratio [5]?
Answer: 1.05 (inactive)

Question: What about the inhibition [6] of the same molecule?
Answer: -2.77% (inactive)

Question: And the inhibition [7]?
Answer: -3.18% (inactive)

Question: What about the fluorescence ratio [8] of the same molecule?
Answer: 0.9 (inactive)

Question: And the z-score [9]?
Answer: 0.0538 (inactive)

Question: What about the nuclear beta-catenin stimulation ([4]; at 10 µM) of the same molecule?
Answer: -1.9% (inactive)

Question: What about the nuclear beta-catenin stimulation ([4]; stimulation, at 2 µM) of the same molecule?
Answer: 0%

Question: Which parasite load remaining [1] does the source give for `CCN1CCCC1CNC(=O)c1cc(S(=O)(=O)CC)c(N)cc1OC` (stereo not given) here?
Answer: 79.8% (inactive)

Question: And the viability [1]?
Answer: 68.8%

Question: What about the inhibition [2] of the same molecule?
Answer: -3% (inactive)

Question: What about the fluorescence ratio (interference) [3] of the same molecule?
Answer: 0.9 (inactive)

Question: And the fluorescence ratio [5]?
Answer: 1.05 (inactive)

Question: And the inhibition [6]?
Answer: 0.4% (inactive)

Question: And the inhibition [7]?
Answer: -4.72% (inactive)

Question: And the fluorescence ratio [8]?
Answer: 1.01 (inactive)

Question: What about the z-score [9] of the same molecule?
Answer: -0.283 (inactive)

Question: What about the nuclear beta-catenin stimulation ([4]; at 10 µM) of the same molecule?
Answer: -0.8% (inactive)

Question: What about the nuclear beta-catenin stimulation ([4]; stimulation, at 2 µM) of the same molecule?
Answer: -0.8%

Question: Which results are given for `CC(C(=O)O)c1ccc(CC2CCCC2=O)cc1` (stereo not given)?
Answer: parasite load remaining [1]: 108% (inactive); viability [1]: 79.1%; inhibition [2]: -4% (inactive); fluorescence ratio (interference) [3]: 1 (inactive); fluorescence ratio [5]: 1.12 (inactive); inhibition [6]: 5.94% (inactive); inhibition [7]: 4.52% (inactive); fluorescence ratio [8]: 1.09 (inactive); z-score [9]: -0.224 (inactive); nuclear beta-catenin stimulation ([4]; at 10 µM): -1.5% (inactive); nuclear beta-catenin stimulation ([4]; stimulation, at 2 µM): -0.2%

Question: Which results are given for `CNCC(O)c1ccc(O)c(O)c1` (stereo not given)?
Answer: parasite load remaining [1]: 40.1% (inactive); viability [1]: 89%; inhibition [2]: 0% (inactive); fluorescence ratio (interference) [3]: 1 (inactive); fluorescence ratio [5]: 1.02 (inactive); inhibition [6]: -1.36% (inactive); inhibition [7]: 15.5% (inactive); fluorescence ratio [8]: 1.02 (inactive); nuclear beta-catenin stimulation ([4]; at 10 µM): -1.1% (inactive); nuclear beta-catenin stimulation ([4]; stimulation, at 2 µM): -0.9%

Question: For `Brc1c(NC2=NCCN2)ccc2nccnc12`, which parasite load remaining [1] is on record?
Answer: 54.7% (inactive)

Question: What about the viability [1] of the same molecule?
Answer: 94.9%

Question: What about the inhibition [2] of the same molecule?
Answer: -3% (inactive)

Question: And the fluorescence ratio (interference) [3]?
Answer: 1 (inactive)

Question: And the fluorescence ratio [5]?
Answer: 1.04 (inactive)

Question: What about the inhibition [6] of the same molecule?
Answer: -5.91% (inactive)

Question: And the inhibition [7]?
Answer: -3.53% (inactive)

Question: And the fluorescence ratio [8]?
Answer: 0.99 (inactive)

Question: And the nuclear beta-catenin stimulation ([4]; at 10 µM)?
Answer: 0.3% (inactive)

Question: And the nuclear beta-catenin stimulation ([4]; stimulation, at 2 µM)?
Answer: -0.6%

Question: Which parasite load remaining [1] does the source give for `CN(Cc1cnc2nc(N)nc(N)c2n1)c1ccc(C(=O)N[C@@H](CCC(=O)O)C(=O)O)cc1` here?
Answer: 8.84% (inactive) and 39.4% (inactive) and 21.9% (inactive)

Question: And the viability [1]?
Answer: 38.7% and 143% and 94.1%

Question: And the inhibition [2]?
Answer: -1% (inactive)

Question: What about the fluorescence ratio (interference) [3] of the same molecule?
Answer: 1 (inactive)

Question: What about the fluorescence ratio [5] of the same molecule?
Answer: 0.92 (inactive)

Question: What about the inhibition [6] of the same molecule?
Answer: 1.19% (inactive)

Question: What about the inhibition [7] of the same molecule?
Answer: 26.9% (inactive)

Question: And the fluorescence ratio [8]?
Answer: 0.92 (inactive)

Question: What about the z-score [9] of the same molecule?
Answer: -1.5 (inactive)

Question: And the nuclear beta-catenin stimulation ([4]; at 10 µM)?
Answer: 74% (active)

Question: And the nuclear beta-catenin stimulation ([4]; stimulation, at 2 µM)?
Answer: 41%

Question: For `NC(=O)c1ncn([C@@H]2O[C@H](CO)[C@@H](O)[C@H]2O)n1`, which parasite load remaining [1] is on record?
Answer: 64.8% (inactive) and 245% (inactive) and 27% (inactive)

Question: And the viability [1]?
Answer: 80.3% and 108% and 67%

Question: And the inhibition [2]?
Answer: -6% (inactive)

Question: And the fluorescence ratio (interference) [3]?
Answer: 0.9 (inactive)

Question: And the nuclear beta-catenin stimulation ([4]; at 10 µM)?
Answer: 1.7% (inactive)

Question: What about the nuclear beta-catenin stimulation ([4]; stimulation, at 2 µM) of the same molecule?
Answer: 2.6%

Question: For `Clc1ccc2nsnc2c1NC1=NCCN1`, which parasite load remaining [1] is on record?
Answer: 61.3% (inactive) and 52.1% (inactive)

Question: And the viability [1]?
Answer: 95.4% and 240%

Question: What about the inhibition [2] of the same molecule?
Answer: -3% (inactive)

Question: What about the fluorescence ratio (interference) [3] of the same molecule?
Answer: 1 (inactive)

Question: And the fluorescence ratio [5]?
Answer: 1.05 (inactive)

Question: And the inhibition [6]?
Answer: -5% (inactive)

Question: What about the inhibition [7] of the same molecule?
Answer: -2.76% (inactive)

Question: What about the fluorescence ratio [8] of the same molecule?
Answer: 0.99 (inactive)

Question: What about the nuclear beta-catenin stimulation ([4]; at 10 µM) of the same molecule?
Answer: 0.6% (inactive)

Question: What about the nuclear beta-catenin stimulation ([4]; stimulation, at 2 µM) of the same molecule?
Answer: -0.6%

Question: With `Nc1nc2c(ncn2COC(CO)CO)c(=O)[nH]1` as the molecule, how does the parasite load remaining [1] read?
Answer: 53.7% (inactive) and 86.2% (inactive) and 12.5% (inactive)

Question: What about the viability [1] of the same molecule?
Answer: 114% and 95.7% and 65%

Question: And the inhibition [2]?
Answer: -2% (inactive)

Question: And the fluorescence ratio (interference) [3]?
Answer: 1 (inactive)

Question: What about the fluorescence ratio [5] of the same molecule?
Answer: 1.03 (inactive)

Question: What about the inhibition [6] of the same molecule?
Answer: -3.18% (inactive)

Question: What about the inhibition [7] of the same molecule?
Answer: -2.76% (inactive)

Question: And the fluorescence ratio [8]?
Answer: 1.02 (inactive)

Question: What about the nuclear beta-catenin stimulation ([4]; at 10 µM) of the same molecule?
Answer: 1.2% (inactive)

Question: And the nuclear beta-catenin stimulation ([4]; stimulation, at 2 µM)?
Answer: 1.2%

Question: What does the source list for `Nc1ccn([C@H]2CC[C@@H](CO)O2)c(=O)n1`?
Answer: parasite load remaining [1]: 89% (inactive) and 87.9% (inactive) and 17.9% (inactive); viability [1]: 73.7% and 72.5%; inhibition [2]: 0% (inactive); fluorescence ratio (interference) [3]: 1 (inactive); fluorescence ratio [5]: 1.05 (inactive); inhibition [6]: 2.77% (inactive); inhibition [7]: -1.64% (inactive); fluorescence ratio [8]: 1.02 (inactive); z-score [9]: 0.496 (inactive); nuclear beta-catenin stimulation ([4]; at 10 µM): -1% (inactive); nuclear beta-catenin stimulation ([4]; stimulation, at 2 µM): -1.5%

Question: With `C[C@@H]1C[C@H]2[C@@H]3C[C@H](F)C4=CC(=O)C(Cl)=C[C@]4(C)[C@@]3(F)[C@@H](O)C[C@]2(C)[C@@]1(O)C(=O)CO` as the molecule, how does the parasite load remaining [1] read?
Answer: 117% (inactive)

Question: And the viability [1]?
Answer: 79.4%

Question: And the fluorescence ratio [5]?
Answer: 1 (inactive)

Question: What about the inhibition [6] of the same molecule?
Answer: 6.73% (inactive)

Question: What about the inhibition [7] of the same molecule?
Answer: 7.6% (inactive)

Question: What about the fluorescence ratio [8] of the same molecule?
Answer: 0.96 (inactive)

Question: What about the nuclear beta-catenin stimulation ([4]; at 10 µM) of the same molecule?
Answer: 1.5% (inactive)

Question: What about the nuclear beta-catenin stimulation ([4]; stimulation, at 2 µM) of the same molecule?
Answer: 1.3%
